Assay results as given in the supplement of paper PMC11732987, “Enantioselective OTUD7B fragment discovery through chemoproteomics screening and high-throughput optimisation” (Communications Chemistry, 2025).
Unmarked numbers belong to inactive results.

Tests used:
Assay in all cases: log2 ratio of Biotin-Ahx-Ub-VS probe labelling (fragment/DMSO); higher = less target engagement (more negative = stronger competition), active = hit call of the paper (q ≤ 0.05, log2 ratio ≤ -1)
Conditions in all cases: compound concentration: 200 uM; treatment time: 3 h
USP42 = target: T1, USP42 (UniProt Q9H9J4)
T1 sequence (whole entry): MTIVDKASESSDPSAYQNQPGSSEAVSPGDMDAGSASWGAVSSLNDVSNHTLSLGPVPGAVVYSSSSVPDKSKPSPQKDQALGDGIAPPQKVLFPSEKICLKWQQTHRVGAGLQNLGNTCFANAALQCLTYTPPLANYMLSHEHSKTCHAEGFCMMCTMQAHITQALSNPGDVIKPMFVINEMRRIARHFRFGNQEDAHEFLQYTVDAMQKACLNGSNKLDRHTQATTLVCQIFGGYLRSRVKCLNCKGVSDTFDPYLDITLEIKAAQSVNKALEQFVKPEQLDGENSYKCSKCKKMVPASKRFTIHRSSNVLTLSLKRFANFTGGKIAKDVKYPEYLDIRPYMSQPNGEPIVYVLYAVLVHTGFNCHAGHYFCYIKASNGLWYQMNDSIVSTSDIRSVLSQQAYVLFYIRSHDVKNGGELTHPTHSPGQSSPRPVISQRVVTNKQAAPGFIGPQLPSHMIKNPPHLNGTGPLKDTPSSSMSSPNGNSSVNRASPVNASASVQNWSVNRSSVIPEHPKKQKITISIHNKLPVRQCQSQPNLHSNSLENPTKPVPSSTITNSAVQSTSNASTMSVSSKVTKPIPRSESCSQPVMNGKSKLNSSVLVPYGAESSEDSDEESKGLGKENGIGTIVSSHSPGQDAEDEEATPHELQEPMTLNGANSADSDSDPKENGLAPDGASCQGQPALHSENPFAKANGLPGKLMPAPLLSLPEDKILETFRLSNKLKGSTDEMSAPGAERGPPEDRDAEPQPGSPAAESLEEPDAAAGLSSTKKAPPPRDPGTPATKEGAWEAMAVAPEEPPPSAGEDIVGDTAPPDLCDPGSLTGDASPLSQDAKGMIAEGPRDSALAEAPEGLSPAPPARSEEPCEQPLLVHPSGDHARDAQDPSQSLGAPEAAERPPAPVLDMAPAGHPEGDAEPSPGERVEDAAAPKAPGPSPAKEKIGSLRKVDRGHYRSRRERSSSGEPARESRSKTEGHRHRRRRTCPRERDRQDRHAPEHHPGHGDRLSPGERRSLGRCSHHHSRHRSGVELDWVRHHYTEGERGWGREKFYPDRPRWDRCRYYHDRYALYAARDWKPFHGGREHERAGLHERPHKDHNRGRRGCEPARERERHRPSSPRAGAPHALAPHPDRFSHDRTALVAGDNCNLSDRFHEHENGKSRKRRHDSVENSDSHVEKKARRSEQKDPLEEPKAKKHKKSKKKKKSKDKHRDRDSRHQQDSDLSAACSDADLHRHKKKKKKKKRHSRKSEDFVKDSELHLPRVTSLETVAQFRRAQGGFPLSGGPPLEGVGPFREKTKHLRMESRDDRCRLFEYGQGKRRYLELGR
Summary of the method: (§1)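 Each value is an average log2 ratio of fragment to vehicle, tested by unpaired t-test. The underlying Spectronaut label-free quantities were global-median-normalised, and only proteins with ≥2 unique peptides were included. Triplicate HEK293T lysate samples (495 µg) were exposed to fragment at 200 µM or vehicle for 3 h, then to Biotin-Ahx-Ub-VS at 0.5 µM final for 1 h, before NeutrAvidin enrichment of labelled DUBs, LysC and trypsin digestion, and diaPASEF LC-MS/MS.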

USP46 = USP46 (UniProt P62068)
Summary of the method: as §1

USP47 = target: T2, USP47 (UniProt Q96K76)
T2 sequence (whole entry): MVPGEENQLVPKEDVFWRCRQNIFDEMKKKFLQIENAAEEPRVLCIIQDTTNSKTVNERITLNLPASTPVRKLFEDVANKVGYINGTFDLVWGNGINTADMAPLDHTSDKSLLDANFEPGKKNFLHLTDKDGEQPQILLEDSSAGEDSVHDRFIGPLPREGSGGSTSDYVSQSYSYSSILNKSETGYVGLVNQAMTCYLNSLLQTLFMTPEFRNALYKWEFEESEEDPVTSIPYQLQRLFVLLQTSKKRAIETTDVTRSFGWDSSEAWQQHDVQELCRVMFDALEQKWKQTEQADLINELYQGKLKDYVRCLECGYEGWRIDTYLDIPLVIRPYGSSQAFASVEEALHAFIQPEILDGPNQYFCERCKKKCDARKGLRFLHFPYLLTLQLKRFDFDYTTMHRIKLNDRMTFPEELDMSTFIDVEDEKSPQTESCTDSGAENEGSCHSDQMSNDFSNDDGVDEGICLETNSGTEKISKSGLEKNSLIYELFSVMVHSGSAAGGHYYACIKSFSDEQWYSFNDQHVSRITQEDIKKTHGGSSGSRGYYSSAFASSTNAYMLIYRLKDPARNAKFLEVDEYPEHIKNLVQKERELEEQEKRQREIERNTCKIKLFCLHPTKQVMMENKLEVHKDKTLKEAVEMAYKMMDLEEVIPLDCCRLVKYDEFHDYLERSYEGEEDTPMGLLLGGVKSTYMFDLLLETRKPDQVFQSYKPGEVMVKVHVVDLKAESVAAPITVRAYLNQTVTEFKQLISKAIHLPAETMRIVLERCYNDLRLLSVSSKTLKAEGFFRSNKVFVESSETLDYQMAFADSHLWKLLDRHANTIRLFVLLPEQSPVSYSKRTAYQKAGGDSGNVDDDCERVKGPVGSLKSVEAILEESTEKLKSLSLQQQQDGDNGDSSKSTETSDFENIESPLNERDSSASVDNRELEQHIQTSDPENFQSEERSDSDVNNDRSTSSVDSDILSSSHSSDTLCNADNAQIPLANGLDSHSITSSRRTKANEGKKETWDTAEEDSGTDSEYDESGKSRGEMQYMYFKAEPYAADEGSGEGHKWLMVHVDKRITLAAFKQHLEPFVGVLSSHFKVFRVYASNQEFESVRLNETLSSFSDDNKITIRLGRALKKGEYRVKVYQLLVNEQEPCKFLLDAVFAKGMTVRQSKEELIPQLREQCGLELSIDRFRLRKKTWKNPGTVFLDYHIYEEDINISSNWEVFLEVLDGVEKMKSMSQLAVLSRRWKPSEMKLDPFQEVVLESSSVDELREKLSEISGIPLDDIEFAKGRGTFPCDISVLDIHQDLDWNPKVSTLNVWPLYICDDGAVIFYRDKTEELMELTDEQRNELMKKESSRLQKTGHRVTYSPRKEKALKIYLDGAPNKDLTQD
Summary of the method: as §1

USP48 = target: T3, USP48 (UniProt Q86UV5)
T3 sequence (whole entry): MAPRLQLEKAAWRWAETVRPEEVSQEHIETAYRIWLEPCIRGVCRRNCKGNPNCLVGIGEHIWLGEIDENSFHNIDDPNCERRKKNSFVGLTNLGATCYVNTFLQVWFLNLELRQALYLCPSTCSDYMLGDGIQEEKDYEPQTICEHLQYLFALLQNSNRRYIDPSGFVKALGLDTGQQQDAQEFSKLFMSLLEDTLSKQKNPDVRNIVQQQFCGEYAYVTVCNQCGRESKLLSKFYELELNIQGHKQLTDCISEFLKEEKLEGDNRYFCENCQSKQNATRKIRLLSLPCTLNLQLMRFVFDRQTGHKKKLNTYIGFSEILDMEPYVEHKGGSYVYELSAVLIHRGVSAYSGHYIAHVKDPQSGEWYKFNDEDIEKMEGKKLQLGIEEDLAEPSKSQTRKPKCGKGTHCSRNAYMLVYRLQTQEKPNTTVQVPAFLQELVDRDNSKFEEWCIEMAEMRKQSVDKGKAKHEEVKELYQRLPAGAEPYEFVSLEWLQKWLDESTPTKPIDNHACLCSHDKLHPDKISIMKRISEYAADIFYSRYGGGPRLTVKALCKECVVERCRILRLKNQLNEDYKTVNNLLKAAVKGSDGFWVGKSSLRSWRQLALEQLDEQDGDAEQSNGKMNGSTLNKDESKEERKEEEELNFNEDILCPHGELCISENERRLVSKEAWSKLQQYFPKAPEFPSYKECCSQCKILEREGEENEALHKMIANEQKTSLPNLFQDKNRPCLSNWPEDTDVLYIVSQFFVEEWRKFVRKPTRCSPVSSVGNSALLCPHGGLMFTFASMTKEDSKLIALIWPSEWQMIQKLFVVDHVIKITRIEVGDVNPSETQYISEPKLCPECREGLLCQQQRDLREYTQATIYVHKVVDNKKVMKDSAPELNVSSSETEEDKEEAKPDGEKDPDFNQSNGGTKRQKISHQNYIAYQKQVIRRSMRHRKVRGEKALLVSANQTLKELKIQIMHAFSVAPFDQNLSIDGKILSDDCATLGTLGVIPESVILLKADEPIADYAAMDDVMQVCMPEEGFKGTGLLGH
Summary of the method: as §1

USP5 = target: T4, USP5 (UniProt P45974)
T4 sequence (whole entry): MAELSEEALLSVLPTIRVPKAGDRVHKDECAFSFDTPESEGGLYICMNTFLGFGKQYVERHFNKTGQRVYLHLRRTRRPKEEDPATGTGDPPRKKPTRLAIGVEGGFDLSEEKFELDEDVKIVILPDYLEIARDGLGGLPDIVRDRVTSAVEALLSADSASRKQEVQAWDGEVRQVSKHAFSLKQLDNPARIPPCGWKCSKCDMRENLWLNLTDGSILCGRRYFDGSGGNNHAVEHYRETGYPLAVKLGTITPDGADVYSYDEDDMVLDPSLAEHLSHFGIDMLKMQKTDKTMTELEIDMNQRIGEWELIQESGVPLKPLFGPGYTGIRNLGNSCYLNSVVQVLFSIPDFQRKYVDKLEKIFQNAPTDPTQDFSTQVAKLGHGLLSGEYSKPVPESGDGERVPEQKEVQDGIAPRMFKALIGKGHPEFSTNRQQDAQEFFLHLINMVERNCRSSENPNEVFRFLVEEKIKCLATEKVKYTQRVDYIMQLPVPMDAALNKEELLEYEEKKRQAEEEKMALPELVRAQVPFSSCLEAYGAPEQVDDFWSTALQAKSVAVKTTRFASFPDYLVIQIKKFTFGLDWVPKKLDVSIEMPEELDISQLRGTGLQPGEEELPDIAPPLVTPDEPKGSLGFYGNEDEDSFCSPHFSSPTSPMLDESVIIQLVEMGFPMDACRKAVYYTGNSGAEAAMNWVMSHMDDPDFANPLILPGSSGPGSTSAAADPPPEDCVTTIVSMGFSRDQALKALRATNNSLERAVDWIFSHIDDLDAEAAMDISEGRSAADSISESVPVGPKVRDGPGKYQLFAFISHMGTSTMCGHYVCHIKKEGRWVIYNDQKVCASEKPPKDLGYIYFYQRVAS
Summary of the method: as §1

USP54 = USP54 (UniProt Q70EL1)
Summary of the method: as §1

USP7 = USP7 (UniProt Q93009)
Summary of the method: as §1

USP8 = target: T5, USP8 (UniProt P40818)
T5 sequence (whole entry): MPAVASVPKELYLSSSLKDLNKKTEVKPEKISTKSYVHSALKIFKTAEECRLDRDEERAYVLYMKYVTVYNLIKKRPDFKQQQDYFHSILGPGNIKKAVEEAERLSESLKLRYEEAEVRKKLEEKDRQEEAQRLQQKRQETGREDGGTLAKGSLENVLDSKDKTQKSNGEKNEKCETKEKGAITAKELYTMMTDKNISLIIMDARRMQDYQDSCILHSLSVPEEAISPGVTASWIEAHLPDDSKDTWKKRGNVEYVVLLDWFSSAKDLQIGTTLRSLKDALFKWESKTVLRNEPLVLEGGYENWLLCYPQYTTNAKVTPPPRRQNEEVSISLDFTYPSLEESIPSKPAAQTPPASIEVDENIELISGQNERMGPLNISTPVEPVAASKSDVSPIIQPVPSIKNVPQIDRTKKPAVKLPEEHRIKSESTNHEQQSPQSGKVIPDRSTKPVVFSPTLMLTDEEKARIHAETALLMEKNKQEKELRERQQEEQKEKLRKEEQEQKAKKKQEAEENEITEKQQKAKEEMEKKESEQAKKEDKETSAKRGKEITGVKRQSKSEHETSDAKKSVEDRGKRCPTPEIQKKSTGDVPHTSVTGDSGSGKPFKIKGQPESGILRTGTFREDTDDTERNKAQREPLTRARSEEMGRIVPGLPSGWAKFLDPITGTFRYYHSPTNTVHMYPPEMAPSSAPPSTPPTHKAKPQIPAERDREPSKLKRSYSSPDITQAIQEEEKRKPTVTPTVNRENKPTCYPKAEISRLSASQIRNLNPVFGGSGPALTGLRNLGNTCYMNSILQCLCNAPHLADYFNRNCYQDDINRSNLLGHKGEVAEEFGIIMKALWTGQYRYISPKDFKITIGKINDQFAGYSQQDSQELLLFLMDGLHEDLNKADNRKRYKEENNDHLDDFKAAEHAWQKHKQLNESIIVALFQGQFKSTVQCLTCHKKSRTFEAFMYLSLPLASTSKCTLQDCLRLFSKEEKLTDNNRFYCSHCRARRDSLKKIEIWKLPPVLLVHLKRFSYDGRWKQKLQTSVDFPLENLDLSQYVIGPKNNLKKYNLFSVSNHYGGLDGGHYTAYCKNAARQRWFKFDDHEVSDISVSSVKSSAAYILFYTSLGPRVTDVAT
Summary of the method: as §1

USP9X = USP9X (UniProt Q93008)
Summary of the method: as §1

UniProt O00487 = target: UniProt O00487
Summary of the method: as §1

Chain of USP9X (Q93008 whole entry): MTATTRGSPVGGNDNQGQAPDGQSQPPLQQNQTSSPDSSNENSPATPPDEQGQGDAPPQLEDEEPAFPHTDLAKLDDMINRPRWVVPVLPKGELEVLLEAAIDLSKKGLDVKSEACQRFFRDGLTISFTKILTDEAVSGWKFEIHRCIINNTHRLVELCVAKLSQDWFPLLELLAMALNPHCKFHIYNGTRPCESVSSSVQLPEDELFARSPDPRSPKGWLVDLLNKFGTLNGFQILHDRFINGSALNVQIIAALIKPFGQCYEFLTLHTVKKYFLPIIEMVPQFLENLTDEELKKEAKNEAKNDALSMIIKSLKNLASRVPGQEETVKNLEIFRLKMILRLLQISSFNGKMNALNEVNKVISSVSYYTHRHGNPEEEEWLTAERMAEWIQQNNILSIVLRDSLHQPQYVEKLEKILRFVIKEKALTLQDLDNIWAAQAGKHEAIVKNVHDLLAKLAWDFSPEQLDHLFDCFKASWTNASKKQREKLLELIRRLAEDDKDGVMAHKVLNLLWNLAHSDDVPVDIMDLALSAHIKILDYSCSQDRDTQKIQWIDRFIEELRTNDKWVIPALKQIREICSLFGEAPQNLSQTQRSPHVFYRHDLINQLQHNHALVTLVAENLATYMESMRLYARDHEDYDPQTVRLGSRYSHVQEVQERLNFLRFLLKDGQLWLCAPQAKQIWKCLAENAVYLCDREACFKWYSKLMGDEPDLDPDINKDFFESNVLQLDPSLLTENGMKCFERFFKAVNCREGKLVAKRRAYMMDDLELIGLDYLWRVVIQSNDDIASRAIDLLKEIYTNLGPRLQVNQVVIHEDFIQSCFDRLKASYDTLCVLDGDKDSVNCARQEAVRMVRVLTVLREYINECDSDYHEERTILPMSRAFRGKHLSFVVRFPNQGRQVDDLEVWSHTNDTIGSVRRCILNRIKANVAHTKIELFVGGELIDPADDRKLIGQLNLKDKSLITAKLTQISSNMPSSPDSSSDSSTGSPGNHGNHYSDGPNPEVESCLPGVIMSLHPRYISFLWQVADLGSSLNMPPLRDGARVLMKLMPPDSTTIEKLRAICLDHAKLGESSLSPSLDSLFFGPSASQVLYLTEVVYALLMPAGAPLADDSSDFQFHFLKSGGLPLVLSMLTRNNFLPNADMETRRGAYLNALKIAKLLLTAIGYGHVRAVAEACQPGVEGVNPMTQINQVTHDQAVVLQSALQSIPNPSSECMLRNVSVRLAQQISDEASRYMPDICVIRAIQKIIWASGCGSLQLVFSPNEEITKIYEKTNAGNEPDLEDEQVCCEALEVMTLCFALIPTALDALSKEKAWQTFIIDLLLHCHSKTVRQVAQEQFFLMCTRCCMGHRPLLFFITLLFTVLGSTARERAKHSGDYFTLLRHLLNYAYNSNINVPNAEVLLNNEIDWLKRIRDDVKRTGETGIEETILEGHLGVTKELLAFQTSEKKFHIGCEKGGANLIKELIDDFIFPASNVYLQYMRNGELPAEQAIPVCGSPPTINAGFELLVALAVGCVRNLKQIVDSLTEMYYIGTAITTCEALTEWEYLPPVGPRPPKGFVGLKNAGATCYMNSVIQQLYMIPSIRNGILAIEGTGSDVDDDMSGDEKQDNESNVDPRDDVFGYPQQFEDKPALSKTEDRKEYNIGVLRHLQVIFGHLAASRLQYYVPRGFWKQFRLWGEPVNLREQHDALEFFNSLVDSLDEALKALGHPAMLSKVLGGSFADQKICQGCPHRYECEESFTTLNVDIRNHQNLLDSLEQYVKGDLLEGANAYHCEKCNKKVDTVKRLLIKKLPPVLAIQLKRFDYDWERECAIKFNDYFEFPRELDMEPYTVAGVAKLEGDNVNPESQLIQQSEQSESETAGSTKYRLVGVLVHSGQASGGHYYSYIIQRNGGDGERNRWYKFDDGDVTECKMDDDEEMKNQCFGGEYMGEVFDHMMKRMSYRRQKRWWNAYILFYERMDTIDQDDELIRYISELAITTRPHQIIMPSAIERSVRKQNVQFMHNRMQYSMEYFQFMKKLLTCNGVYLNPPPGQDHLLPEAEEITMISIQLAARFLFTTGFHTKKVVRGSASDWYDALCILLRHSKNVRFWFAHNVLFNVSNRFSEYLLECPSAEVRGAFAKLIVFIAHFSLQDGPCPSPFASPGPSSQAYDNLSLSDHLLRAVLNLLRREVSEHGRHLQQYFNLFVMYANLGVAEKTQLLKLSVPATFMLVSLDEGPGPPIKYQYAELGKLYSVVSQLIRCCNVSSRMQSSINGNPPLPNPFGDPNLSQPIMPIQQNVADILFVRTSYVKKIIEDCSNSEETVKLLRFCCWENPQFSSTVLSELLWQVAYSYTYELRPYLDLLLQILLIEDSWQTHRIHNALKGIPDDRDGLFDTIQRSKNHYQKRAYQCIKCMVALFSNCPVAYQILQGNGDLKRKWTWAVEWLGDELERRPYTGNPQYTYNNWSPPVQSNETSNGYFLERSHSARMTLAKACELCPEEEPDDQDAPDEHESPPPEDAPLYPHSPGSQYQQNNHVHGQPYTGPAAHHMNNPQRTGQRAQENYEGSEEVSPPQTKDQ
Chain of UniProt O00487 (O00487 whole entry): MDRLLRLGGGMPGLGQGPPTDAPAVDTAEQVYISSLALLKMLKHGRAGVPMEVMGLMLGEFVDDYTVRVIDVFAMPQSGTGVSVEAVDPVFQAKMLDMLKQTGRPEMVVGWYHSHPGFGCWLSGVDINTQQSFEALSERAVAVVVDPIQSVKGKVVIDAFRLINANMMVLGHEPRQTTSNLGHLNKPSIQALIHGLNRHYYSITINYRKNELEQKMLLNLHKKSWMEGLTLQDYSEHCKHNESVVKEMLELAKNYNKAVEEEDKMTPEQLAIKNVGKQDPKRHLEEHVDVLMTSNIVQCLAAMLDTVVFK
Chain of USP54 (Q70EL1 whole entry): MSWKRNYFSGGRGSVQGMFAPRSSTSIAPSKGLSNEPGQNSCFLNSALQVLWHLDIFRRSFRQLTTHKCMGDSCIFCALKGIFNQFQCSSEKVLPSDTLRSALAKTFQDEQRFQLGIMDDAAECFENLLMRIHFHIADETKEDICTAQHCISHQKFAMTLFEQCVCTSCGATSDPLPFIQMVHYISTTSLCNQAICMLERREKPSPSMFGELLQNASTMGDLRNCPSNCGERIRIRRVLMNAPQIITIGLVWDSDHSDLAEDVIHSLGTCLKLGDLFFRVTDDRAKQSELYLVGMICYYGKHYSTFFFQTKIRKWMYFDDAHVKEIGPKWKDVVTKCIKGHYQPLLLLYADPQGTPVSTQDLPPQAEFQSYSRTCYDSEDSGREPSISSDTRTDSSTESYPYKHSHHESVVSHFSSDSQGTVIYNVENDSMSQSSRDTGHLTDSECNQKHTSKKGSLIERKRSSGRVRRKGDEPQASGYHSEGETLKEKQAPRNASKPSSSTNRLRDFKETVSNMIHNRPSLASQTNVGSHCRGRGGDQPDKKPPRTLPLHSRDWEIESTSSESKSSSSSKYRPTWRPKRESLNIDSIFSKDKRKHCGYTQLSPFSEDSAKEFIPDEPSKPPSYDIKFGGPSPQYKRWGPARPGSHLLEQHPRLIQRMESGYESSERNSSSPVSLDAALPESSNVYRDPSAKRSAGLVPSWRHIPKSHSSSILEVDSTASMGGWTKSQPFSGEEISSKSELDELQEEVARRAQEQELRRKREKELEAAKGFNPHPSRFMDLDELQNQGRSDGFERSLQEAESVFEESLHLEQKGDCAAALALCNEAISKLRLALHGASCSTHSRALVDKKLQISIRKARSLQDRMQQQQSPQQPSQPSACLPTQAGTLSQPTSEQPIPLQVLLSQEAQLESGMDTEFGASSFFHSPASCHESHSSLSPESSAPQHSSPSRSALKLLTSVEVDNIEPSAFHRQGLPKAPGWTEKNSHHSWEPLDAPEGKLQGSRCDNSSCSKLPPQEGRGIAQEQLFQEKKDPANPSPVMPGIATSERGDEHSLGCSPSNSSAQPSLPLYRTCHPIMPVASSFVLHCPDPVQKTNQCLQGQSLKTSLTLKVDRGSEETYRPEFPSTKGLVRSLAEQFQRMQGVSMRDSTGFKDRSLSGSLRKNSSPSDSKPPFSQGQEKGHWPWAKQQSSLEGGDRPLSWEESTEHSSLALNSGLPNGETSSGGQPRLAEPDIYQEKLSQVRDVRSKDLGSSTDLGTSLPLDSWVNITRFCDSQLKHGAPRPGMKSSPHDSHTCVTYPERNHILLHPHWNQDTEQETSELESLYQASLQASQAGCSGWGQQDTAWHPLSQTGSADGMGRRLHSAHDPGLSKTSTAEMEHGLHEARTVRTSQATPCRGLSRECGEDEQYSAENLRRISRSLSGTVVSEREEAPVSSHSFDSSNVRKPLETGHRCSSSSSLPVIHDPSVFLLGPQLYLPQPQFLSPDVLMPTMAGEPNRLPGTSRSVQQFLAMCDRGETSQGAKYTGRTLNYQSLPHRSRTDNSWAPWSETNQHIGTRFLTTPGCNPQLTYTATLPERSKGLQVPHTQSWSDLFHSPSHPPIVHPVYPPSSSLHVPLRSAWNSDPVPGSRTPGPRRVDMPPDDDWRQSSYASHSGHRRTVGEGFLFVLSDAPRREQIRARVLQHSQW
Chain of USP46 (P62068 whole entry): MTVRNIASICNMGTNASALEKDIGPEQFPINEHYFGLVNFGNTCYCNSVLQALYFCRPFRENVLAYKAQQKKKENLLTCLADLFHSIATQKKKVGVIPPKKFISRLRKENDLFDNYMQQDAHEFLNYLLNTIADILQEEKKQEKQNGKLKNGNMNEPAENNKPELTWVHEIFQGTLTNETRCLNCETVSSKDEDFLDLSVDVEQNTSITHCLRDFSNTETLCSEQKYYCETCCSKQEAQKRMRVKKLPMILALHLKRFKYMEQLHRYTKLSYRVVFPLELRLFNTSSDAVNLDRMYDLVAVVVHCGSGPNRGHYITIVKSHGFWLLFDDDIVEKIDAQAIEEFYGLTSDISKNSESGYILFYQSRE

Row | SMILES | log2 ratio of Biotin-Ahx-Ub-VS probe labelling (USP42) | log2 ratio of Biotin-Ahx-Ub-VS probe labelling (USP46) | log2 ratio of Biotin-Ahx-Ub-VS probe labelling (USP47) | log2 ratio of Biotin-Ahx-Ub-VS probe labelling (USP48) | log2 ratio of Biotin-Ahx-Ub-VS probe labelling (USP5) | log2 ratio of Biotin-Ahx-Ub-VS probe labelling (USP54) | log2 ratio of Biotin-Ahx-Ub-VS probe labelling (USP7) | log2 ratio of Biotin-Ahx-Ub-VS probe labelling (USP8) | log2 ratio of Biotin-Ahx-Ub-VS probe labelling (USP9X) | log2 ratio of Biotin-Ahx-Ub-VS probe labelling (UniProt O00487)
1 | Cc1noc(C)c1CNC(=O)CCl | 0.262 | -0.347 | 0.0132 | -0.547 | -0.403 | 1.07 | -0.406 | -1.2 (active) | -0.717 | -0.395
2 | CCN(Cc1ccc(C#N)cc1F)C(=O)CCl | -0.249 | -0.114 | -0.791 | -1.26 (active) | 0.258 | 0.521 | -1.26 (active) | -0.229 | -0.229 | -0.0587
